In PubChem BioAssay AID1835 (Johns Hopkins Ion Channel Center, 2009) one finds activity increase over dofetilide control, less the hit threshold data, which are given here for 26 compounds.

SMILES strings stand for the structures. In all, about 2,400 compounds went through this assay and about 750 (31%) were called active. The list shows a part of the results. Values without a mark were called inactive.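 The calls were made as follows: active = median signal gain over dofetilide-blocked control wells reaching their mean plus 3 SD, so readout 1 at least 0; inactive = the rest.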

The target in this experiment is Voltage-gated inwardly rectifying potassium channel KCNH2 (Homo sapiens) (UniProt Q12809). Kind of experiment: modulators restoring hERG flux under dofetilide – cell-based, thallium flux, duplicate retest, dofetilide IC70, confirmation (AID 1835). The conditions noted are these: hERG cell line, FluxOR thallium flux, dofetilide-blocked; at 10 µM; hits give high values.
Voltage-gated inwardly rectifying potassium channel KCNH2 (Homo sapiens), sequence (Q12809 whole entry, looked up): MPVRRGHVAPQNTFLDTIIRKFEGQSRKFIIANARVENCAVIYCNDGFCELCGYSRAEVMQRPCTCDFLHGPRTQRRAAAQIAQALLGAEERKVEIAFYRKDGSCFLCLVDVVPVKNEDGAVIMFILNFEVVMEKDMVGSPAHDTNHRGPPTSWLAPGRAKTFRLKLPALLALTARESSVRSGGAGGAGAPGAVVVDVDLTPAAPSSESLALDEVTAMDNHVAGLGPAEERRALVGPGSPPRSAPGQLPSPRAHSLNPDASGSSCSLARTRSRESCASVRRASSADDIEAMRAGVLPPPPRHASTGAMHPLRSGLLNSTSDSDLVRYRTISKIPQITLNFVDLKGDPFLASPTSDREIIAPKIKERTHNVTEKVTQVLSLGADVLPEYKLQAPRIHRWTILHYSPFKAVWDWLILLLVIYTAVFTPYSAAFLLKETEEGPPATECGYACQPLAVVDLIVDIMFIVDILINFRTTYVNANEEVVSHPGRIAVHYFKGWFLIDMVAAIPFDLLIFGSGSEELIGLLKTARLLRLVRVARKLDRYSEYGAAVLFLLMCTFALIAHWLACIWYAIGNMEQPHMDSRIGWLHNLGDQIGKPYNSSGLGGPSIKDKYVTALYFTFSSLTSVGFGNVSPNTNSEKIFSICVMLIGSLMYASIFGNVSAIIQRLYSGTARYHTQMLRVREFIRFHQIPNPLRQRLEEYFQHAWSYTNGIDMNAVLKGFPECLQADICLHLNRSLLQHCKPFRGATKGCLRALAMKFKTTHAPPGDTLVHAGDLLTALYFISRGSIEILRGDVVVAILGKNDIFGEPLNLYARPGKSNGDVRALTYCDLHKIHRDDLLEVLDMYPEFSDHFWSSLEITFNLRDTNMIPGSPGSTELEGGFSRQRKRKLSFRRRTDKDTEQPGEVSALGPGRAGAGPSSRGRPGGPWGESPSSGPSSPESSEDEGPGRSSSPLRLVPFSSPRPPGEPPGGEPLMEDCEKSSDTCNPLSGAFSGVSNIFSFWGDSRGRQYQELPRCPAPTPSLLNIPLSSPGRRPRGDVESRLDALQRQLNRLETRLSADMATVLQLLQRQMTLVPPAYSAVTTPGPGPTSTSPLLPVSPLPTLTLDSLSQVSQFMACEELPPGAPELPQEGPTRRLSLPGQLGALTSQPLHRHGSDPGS
On to `O=C(CCc1ccccc1)Nc1nnc(-c2ccccn2)o1`, for which the activity increase over dofetilide control, less the hit threshold is -12%.
On to `CN1C(=O)/C(=N\OC(=O)c2cccc3ccccc23)c2ccccc21`, for which the activity increase over dofetilide control, less the hit threshold is 15% (active).
In the case of `C=CCNC(=S)N/N=C(\C)c1ccc(OC)cc1`, the activity increase over dofetilide control, less the hit threshold is -4%.
For `CCn1c(O)c(N=NC2=NC(=O)CS2)c2ccccc21`, the activity increase over dofetilide control, less the hit threshold is 3% (active).
Regarding `O=C(O)CN1C(=O)c2ccc(Oc3ccc4c(c3)C(=O)N(CC(=O)O)C4=O)cc2C1=O`, the activity increase over dofetilide control, less the hit threshold is -10%.
Turning to `CC(=O)NCCC(=O)N(C)CC1CCN(CCc2cccc(C(F)(F)F)c2)CC1`, the activity increase over dofetilide control, less the hit threshold is -6%.
To `O=C(NCC1CCCCC1)c1cccnc1Cl` belongs -14%; to `Cc1ccccc1C(=O)c1cn[nH]c1-c1ccccc1O`, -29%; to `Cc1ccc(-n2nc(C)c3c2OC(N)=C(C#N)C3c2ccoc2)cc1` (stereo unspecified), -19%.
With `C/C(=N/NC(=O)c1cc2ccccc2cc1O)c1ccco1`, the activity increase over dofetilide control, less the hit threshold is 40% (active).
The result for `COc1ccccc1C(=O)NCc1ccc2c(c1)OCO2` reads -10%.
The result for `C#CCN1C(=O)S/C(=C\c2ccc(-c3ccc(C(=O)O)cc3C)o2)C1=O` reads 1% (active); that for `O=S(=O)(Nc1nc(-c2sccc2Cl)cs1)c1cc(Cl)ccc1Cl`, 73% (active).
To `O=C(O)c1ccc2c(c1)C(=O)N(c1cc([N+](=O)[O-])ccn1)C2=O` belongs -3%.
Regarding `O=C1c2ccccc2C(=O)N1Cc1nc2ccccc2c(=O)n1CCCn1ccnc1`, the activity increase over dofetilide control, less the hit threshold is -25%.
To `CN(CC(=O)Nc1ccc(Cl)cc1)C(=O)c1cccc(S(=O)(=O)NCc2ccccc2)c1` belongs -18%; to `COCCNC(=O)C(=O)N/N=C/c1ccc(C(=O)OC)cc1`, -11%.
As for `O=c1c2cc(Cl)ccc2nc(-c2ccccc2)n1O`, the activity increase over dofetilide control, less the hit threshold is 18% (active).
The result for `COCCNC(=O)CN(C(=O)c1ccc(N2CCCC2)nc1)c1ccccc1` reads -15%.
Regarding `CCN1CCCC(CO)(Cc2ccccc2)C1` (stereo unspecified), the activity increase over dofetilide control, less the hit threshold is -8%.
As to `Cc1nc2n(n1)CC(O)CS2` (stereo unspecified), the activity increase over dofetilide control, less the hit threshold was -14%.
Regarding `CSC(=S)N/N=C(\C)c1ccccc1`, the activity increase over dofetilide control, less the hit threshold was 35% (active).
The result for `N#CC(=C1SC=CS1)c1nc(-c2ccccc2)cs1` reads -7%.
In the case of `Oc1ccc(/C=N/Nc2nccnc2Cl)c(O)c1`, the activity increase over dofetilide control, less the hit threshold is 8% (active).
Take `C/C(=N\Nc1nc2ccccc2s1)c1cccs1`: the activity increase over dofetilide control, less the hit threshold was -8%.
To `CNC(=O)CSc1nnc(-c2ccco2)n1-c1ccc(C)cc1` belongs -10%.
